Experiment [1] concerns the target Serine/threonine-protein kinase MRCK beta (Homo sapiens) (UniProt Q9Y5S2). As to conditions: at 1 µM.
Experiment [2] has the same target. As to conditions: at 10 µM.
In experiment [3] the target is Ribosomal protein S6 kinase alpha-5 (Homo sapiens) (UniProt O75582). As to conditions: at 1 µM.
The target of experiment [4] is Ribosomal protein S6 kinase alpha-4 (Homo sapiens) (UniProt O75676). As to conditions: at 1 µM.
Experiment [5] shares this target. As to conditions: at 10 µM.
Experiment [6] has as its target T1, Serine/threonine-protein kinase 4 (Homo sapiens) (UniProt Q13043).
T1 sequence (whole entry): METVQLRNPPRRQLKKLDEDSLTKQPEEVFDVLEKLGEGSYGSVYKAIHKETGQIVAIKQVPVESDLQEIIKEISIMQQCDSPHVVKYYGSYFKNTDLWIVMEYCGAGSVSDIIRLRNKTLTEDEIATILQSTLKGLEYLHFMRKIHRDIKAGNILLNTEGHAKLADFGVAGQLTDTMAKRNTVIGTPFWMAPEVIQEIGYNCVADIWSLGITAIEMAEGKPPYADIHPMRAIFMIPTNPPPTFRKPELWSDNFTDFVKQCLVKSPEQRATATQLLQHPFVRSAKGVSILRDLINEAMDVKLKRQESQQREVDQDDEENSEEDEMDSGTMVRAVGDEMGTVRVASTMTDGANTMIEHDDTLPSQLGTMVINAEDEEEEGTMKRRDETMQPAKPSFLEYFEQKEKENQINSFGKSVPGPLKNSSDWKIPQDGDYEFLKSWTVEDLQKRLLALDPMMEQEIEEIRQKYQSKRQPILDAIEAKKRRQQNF
As to conditions: at 1 µM.

The target in experiment [7] is T1, Serine/threonine-protein kinase 4 (Homo sapiens). As to conditions: at 10 µM.
Experiment [8] addresses T2, Serine/threonine-protein kinase 3 (Homo sapiens) (UniProt Q13188).
T2 sequence (whole entry): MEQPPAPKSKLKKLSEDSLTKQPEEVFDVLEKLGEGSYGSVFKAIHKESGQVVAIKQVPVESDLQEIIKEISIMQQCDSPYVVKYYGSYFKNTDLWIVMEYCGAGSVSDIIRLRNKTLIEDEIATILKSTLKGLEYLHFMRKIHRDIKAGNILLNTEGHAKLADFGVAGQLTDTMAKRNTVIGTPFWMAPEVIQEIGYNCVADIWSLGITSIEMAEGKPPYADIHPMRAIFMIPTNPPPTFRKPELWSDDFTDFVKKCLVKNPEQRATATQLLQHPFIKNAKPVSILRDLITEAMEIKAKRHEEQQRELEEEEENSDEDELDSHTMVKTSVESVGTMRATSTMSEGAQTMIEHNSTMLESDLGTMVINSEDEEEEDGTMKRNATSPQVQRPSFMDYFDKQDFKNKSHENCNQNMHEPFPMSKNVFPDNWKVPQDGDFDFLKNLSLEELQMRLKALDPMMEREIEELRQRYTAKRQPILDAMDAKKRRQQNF
As to conditions: at 10 µM.

The target in experiment [9] is Serine/threonine-protein kinase 24 (Homo sapiens) (UniProt Q9Y6E0). As to conditions: at 1 µM.
For experiment [10] the target is unchanged. As to conditions: at 10 µM.
Experiment [11] addresses T3, Tyrosine-protein kinase Mer (Homo sapiens) (UniProt Q12866).
T3 sequence (whole entry): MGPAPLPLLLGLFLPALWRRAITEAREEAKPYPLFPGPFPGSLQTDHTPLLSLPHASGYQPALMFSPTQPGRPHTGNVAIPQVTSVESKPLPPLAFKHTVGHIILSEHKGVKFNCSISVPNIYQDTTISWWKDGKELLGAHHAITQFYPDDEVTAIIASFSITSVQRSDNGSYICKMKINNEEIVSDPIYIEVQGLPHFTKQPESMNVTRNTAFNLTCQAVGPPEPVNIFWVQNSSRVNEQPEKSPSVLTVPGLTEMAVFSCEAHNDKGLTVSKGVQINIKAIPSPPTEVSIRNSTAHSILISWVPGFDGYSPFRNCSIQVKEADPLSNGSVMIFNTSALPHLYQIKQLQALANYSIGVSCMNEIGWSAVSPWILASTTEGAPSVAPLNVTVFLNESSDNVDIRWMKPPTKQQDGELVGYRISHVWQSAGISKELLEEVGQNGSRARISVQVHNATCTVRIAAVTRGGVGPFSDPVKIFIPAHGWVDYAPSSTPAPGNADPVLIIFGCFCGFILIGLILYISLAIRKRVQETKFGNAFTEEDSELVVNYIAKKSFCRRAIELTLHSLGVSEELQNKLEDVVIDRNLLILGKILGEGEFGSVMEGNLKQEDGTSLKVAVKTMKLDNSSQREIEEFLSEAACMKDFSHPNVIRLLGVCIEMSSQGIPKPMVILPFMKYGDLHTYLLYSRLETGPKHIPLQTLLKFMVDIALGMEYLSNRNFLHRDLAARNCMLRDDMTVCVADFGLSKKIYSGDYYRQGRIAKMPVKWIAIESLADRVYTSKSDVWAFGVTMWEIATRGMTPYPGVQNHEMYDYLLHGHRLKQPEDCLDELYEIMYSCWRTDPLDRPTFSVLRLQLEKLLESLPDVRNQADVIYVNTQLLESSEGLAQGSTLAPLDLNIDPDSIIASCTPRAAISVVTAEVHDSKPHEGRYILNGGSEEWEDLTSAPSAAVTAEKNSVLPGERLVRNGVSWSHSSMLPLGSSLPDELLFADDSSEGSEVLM
As to conditions: at 1 µM.

In experiment [12] the target is T3, Tyrosine-protein kinase Mer (Homo sapiens). As to conditions: at 10 µM.
The target in experiment [13] is SRSF protein kinase 3 (Homo sapiens) (UniProt Q9UPE1). As to conditions: at 1 µM.
The target is the same in experiment [14]. As to conditions: at 10 µM.
Experiment [15] has as its target T2, Serine/threonine-protein kinase 3 (Homo sapiens). As to conditions: at 1 µM.
Experiment [16] concerns the target Hepatocyte growth factor receptor (Homo sapiens) (UniProt P08581). As to conditions: at 10 µM.
Experiment [17] has as its target MAP kinase-interacting serine/threonine-protein kinase 2 (Homo sapiens) (UniProt Q9HBH9). As to conditions: at 1 µM.
Experiment [18] shares this target. As to conditions: at 10 µM.
For experiment [19], the target named is Ribosomal protein S6 kinase alpha-5 (Homo sapiens) (UniProt O75582). As to conditions: at 10 µM.
In experiment [20] the target is Hepatocyte growth factor receptor (Homo sapiens) (UniProt P08581). As to conditions: at 1 µM.

Molecules are shown by their SMILES.

By residual activity is commonly meant the signal under treatment as a percentage of the control signal.

Chain of Hepatocyte growth factor receptor (Homo sapiens) (P08581 whole entry): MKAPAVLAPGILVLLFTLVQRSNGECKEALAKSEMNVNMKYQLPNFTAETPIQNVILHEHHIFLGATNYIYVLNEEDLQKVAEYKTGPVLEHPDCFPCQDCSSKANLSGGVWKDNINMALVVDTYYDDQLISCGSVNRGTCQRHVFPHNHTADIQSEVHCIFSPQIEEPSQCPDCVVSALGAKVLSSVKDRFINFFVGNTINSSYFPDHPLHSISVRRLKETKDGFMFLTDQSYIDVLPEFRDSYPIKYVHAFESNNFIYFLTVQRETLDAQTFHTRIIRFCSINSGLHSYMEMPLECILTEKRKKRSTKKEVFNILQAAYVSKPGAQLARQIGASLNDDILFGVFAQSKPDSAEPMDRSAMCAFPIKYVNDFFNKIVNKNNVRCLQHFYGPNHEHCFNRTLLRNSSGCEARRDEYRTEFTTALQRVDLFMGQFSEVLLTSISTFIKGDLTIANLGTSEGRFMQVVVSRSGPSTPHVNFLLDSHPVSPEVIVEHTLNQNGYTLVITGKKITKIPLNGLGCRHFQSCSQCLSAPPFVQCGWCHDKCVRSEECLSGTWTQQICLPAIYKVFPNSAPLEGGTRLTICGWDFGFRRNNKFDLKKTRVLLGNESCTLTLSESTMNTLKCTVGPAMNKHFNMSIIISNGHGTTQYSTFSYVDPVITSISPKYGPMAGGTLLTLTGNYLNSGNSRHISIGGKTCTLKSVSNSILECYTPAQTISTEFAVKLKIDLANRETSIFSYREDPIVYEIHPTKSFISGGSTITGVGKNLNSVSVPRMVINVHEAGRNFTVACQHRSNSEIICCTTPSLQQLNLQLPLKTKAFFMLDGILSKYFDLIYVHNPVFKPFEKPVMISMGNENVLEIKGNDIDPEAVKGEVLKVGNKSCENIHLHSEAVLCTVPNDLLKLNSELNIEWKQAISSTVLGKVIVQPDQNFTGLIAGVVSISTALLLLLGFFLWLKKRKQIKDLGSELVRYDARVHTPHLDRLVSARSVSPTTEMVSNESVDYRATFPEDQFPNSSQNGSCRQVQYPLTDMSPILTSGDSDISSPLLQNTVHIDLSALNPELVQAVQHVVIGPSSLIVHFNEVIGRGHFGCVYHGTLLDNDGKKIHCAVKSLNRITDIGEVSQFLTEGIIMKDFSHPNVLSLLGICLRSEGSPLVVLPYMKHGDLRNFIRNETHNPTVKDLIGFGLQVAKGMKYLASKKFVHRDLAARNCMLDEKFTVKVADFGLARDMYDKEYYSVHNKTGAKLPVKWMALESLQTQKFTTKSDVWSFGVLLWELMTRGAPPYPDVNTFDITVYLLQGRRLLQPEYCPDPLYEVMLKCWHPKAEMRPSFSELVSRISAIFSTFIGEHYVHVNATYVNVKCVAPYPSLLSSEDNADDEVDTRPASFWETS
Chain of SRSF protein kinase 3 (Homo sapiens) (Q9UPE1 whole entry): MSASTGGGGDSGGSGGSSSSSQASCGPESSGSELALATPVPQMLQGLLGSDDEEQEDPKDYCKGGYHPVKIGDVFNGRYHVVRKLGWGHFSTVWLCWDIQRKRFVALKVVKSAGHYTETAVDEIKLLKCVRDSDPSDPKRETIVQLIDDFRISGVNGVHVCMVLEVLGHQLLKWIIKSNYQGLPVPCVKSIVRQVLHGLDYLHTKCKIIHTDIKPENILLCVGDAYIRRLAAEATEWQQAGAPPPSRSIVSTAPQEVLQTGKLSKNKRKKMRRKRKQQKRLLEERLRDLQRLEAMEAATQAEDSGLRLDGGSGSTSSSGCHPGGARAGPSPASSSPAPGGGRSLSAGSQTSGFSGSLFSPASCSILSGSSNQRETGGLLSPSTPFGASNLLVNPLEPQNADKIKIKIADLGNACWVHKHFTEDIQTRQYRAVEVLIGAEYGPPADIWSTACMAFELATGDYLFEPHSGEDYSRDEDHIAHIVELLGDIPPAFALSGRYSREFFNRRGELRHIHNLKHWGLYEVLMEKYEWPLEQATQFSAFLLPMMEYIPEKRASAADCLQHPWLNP
Chain of MAP kinase-interacting serine/threonine-protein kinase 2 (Homo sapiens) (Q9HBH9 whole entry, looked up): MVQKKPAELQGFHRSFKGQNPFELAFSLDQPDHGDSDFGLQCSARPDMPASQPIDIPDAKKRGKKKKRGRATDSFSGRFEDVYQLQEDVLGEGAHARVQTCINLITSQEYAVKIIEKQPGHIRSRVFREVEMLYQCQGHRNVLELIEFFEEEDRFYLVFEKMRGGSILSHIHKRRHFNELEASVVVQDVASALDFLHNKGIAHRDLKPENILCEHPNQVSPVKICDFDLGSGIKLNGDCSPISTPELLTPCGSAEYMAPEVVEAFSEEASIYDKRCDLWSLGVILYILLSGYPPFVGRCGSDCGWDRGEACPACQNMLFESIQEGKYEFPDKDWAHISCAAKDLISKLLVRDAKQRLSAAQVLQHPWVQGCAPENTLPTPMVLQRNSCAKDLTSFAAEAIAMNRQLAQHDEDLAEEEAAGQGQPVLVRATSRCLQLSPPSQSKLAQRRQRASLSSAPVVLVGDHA
Chain of Serine/threonine-protein kinase 24 (Homo sapiens) (Q9Y6E0 whole entry, looked up): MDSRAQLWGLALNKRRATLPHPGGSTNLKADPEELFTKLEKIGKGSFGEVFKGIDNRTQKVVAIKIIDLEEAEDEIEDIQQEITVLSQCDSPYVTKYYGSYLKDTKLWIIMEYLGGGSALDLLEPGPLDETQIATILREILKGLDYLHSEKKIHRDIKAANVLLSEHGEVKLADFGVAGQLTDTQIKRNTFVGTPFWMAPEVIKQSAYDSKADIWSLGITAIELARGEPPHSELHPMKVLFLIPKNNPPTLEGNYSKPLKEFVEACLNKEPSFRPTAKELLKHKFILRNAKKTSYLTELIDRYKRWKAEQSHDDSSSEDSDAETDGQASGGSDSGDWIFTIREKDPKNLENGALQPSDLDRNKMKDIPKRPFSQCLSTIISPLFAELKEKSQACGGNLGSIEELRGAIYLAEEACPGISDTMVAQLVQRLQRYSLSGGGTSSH
Chain of Ribosomal protein S6 kinase alpha-5 (Homo sapiens) (O75582 whole entry, looked up): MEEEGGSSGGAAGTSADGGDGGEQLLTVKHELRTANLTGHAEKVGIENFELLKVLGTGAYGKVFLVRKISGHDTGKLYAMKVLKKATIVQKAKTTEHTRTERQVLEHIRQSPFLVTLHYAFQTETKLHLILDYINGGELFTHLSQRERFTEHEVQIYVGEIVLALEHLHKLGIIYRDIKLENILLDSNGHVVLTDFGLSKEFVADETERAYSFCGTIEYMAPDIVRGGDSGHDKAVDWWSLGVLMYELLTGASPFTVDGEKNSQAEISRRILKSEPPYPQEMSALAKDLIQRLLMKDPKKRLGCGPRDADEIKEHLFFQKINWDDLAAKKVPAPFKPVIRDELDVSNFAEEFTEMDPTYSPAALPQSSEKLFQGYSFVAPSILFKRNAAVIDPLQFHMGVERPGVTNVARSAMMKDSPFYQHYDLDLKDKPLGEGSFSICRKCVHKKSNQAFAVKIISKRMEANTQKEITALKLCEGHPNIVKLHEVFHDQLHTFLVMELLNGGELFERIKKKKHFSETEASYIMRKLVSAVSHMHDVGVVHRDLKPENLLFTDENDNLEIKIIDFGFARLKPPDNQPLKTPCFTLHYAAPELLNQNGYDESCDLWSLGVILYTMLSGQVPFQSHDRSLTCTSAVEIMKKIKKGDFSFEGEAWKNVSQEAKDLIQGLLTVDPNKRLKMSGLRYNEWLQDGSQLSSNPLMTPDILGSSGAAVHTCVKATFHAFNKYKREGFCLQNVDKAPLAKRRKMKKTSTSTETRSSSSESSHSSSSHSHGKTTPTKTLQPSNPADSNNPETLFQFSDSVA
Chain of Ribosomal protein S6 kinase alpha-4 (Homo sapiens) (O75676 whole entry, looked up): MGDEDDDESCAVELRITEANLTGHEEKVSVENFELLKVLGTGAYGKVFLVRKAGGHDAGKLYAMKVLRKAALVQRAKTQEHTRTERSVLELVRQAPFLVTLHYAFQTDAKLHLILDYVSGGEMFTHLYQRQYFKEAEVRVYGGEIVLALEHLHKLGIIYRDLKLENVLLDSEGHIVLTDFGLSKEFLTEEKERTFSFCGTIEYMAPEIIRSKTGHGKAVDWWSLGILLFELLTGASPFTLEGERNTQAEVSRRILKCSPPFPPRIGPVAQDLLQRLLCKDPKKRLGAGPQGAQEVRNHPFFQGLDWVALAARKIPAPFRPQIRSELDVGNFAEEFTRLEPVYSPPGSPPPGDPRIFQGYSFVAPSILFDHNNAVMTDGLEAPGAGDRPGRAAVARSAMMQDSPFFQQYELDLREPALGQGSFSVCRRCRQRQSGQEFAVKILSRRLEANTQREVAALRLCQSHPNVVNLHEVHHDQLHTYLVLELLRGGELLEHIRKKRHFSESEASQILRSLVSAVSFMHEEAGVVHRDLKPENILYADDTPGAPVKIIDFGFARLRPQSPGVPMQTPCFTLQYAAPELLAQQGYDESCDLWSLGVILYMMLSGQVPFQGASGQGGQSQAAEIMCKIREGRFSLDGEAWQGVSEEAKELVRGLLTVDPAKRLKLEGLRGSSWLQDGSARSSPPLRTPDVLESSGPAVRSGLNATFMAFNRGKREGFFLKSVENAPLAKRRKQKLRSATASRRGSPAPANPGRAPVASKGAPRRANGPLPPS

`Cc1cccc(-c2[nH]c(C(C)(C)C)nc2-c2ccc3c(c2)OCO3)n1`: the residual activity in experiment [1] is 83%; in experiment [2], 86%; in experiment [3] it was 135%; in experiment [4] it was 97%; in experiment [5] it was 104%; in experiment [6], 102%. Besides, the residual activity in experiment [7] amounted to 105%; in experiment [8], 94%; in [9], 79%; in [10] it was 72%; in [11], 107%; in experiment [12] it was 97%.
For the compound `c1ccc2c(-c3ccncc3)c[nH]c2c1`, the residual activity stood at 94% in experiment [1]; 60% in experiment [2]; 80% in experiment [4]; 54% in experiment [5]; 102% in experiment [13]; 80% in experiment [14]. Also, the residual activity in experiment [6] came out at 89%; in [7] it was 97%; in experiment [15] it was 103%; in [8], 81%; in [9], 61%; in experiment [10], 69%. The residual activity came out at 100% in experiment [11]; 73% in experiment [12]; 68% in experiment [16]; 35% in experiment [17]; 9% in experiment [18].
`O=C(Nc1cccc(Nc2cc(Nc3cccc(C(F)(F)F)c3)ncn2)c1)C1CC1`: the residual activity was 86% in experiment [1]; 89% in [2]; 124% in experiment [3]; 107% in [19]; 96% in experiment [4]; 101% in experiment [5]. For the same compound, the residual activity in [13] is 102%; in experiment [14], 25%; in [6], 99%; in experiment [7], 87%; in [15], 106%; in [8] it was 65%. The residual activity in experiment [9] came out at 69%; in experiment [10], 42%; in experiment [11] it was 78%; in [12], 74%; in [20], 103%; in experiment [16], 75%. Also, the residual activity stood at 39% in [17] and 9% in experiment [18].
On to `Cn1cc(/C=C2\C(=O)Nc3ccc(S(N)(=O)=O)cc32)c2ccccc21`, for which the residual activity in experiment [1] stood at 83%; in [2], 87%; in [3], 86%; in experiment [19] it was 54%; in [4] it was 56%; in experiment [5] it was 41%. For the same compound, the residual activity in [13] was determined as 103%; in experiment [14] it was 25%; in [6], 13%; in experiment [7] it was 11%; in experiment [15], 27%; in experiment [8], 6%. In addition, the residual activity turned out to be 69% in experiment [9]; 63% in experiment [10]; 22% in experiment [11]; 16% in experiment [12]; 84% in experiment [20]; 80% in experiment [17]. Also, in experiment [18], the residual activity came to 72%.
Take `Nc1cccc(-c2cc3c(Oc4cccc(O)c4)ncnc3[nH]2)c1`: the residual activity in experiment [1] is 95%; in experiment [2], 84%; in experiment [3], 98%; in experiment [19] it was 117%; in experiment [4], 90%; in experiment [5], 68%. The residual activity in experiment [6] turned out to be 73%; in [7] it was 74%; in experiment [15], 99%; in [8], 69%; in experiment [9], 65%; in [10], 23%. Moreover, the residual activity in [11] turned out to be 81%; in [12] it was 35%; in experiment [20], 63%; in experiment [16] it was 22%; in experiment [17], 68%; in experiment [18], 20%.
Turning to `CN(C)CCCn1cc(C2=C(c3c[nH]c4ccccc34)C(=O)NC2=O)c2ccccc21`, the residual activity in experiment [2] was found to be 40%; in experiment [3] it was 24%; in experiment [19] it was 4%; in [4] it was 18%; in experiment [5], 3%; in experiment [13] it was 113%. Besides, the residual activity was determined as 55% in experiment [14]; 40% in experiment [6]; 9% in experiment [7]; 73% in experiment [15]; 17% in experiment [8]; 27% in experiment [9]. Moreover, the residual activity in experiment [10] was found to be 7%; in experiment [11], 60%; in experiment [12] it was 11%; in [16], 58%.
`Nc1n[nH]c2nnc(-c3c(-c4ccccc4)nn4ccccc34)cc12`: the residual activity in [1] is 90%; in [2] it was 79%; in experiment [3] it was 102%; in experiment [19], 113%; in [4], 93%; in [5] it was 78%. The residual activity was found to be 93% in experiment [13]; 56% in experiment [14]; 71% in [6]; 87% in [7]; 79% in experiment [15]; 91% in [8]. The residual activity in [10] came to 15%; in experiment [11], 86%; in [12] it was 57%; in experiment [20] it was 78%; in [16], 88%; in [17] it was 96%. Further, the residual activity in experiment [18] is 101%.

These data come from ChEMBL document CHEMBL2218924, “A broad activity screen in support of a chemogenomic map for kinase signalling research and drug discovery” (Biochem J, 2013).
